Laboratory results: PubChem BioAssay (NCATS)
Records with an inconclusive call do not appear. Where a call stands in place of a potency, no number is given. Values without a mark were called inactive. Activity calls are given as the source filed them. Calls follow the shape of the dose curve; as a rule, active = well fitted curve in the direction sought with a large enough effect; inconclusive = small, poorly fitted or top-dose-only effect, or another doubt; inactive = no such curve, though single readings can be large; an effect the other way counts as inactive or inconclusive.

Experiments:
[1] = system: NIH3T3; assay: qHTS assay to identify novel small-molecules to repurpose for Merkel cell carcinoma treatment (AID 1296009); conditions: MCC and control cell lines, CellTiter-Glo viability, 72 h; series mostly up to 44.8 µM; also: nearly all actives have a fitted effect of over 60% in size
Method in brief: (§1)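 72 hr, 37 degree celsius; NPC 8-pt / MIPE 11-pt dose response; compound pinned in DMSO; CellTiter-Glo, 10 min RT, luminescence; normalized to no-cell and DMSO controls.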

[2] = system: C33A; assay: Primary qHTS to identify gynecologic anti-cancer compounds using libraries of approved drugs and bioactive compounds (AID 1345084); conditions: Gynecologic cancer cell panel viability, ATPlite luminescence, 48 h; series mostly up to 57.5 µM; also: nearly all actives have a fitted effect of over 55% in size
Method in brief: (§2)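 In this quantitative HTS, cell killing is estimated from loss of ATP-dependent luciferase light. Cells see five compound concentrations over a 48 h exposure.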

[3] = system: CAOV3; assay: as above; conditions: Gynecologic cancer cell panel viability, ATPlite luminescence, 48 h; series mostly up to 57.5 µM
Method in brief: as §2

[4] = system: CASKI; assay: as above; conditions: Gynecologic cancer cell panel viability, ATPlite luminescence, 48 h; series mostly up to 57.5 µM
Method in brief: as §2

[5] = system: Es-2; assay: as above; conditions: Gynecologic cancer cell panel viability, ATPlite luminescence, 48 h; series mostly up to 57.5 µM
Method in brief: as §2

[6] = system: HeLa; assay: as above; conditions: Gynecologic cancer cell panel viability, ATPlite luminescence, 48 h; series mostly up to 57.5 µM
Method in brief: as §2

[7] = system: Hek293T; assay: as above; conditions: Gynecologic cancer cell panel viability, ATPlite luminescence, 48 h, control line for the selectivity index; series mostly up to 57.5 µM
Method in brief: as §2

[8] = system: JEG-3; assay: as above; conditions: Gynecologic cancer cell panel viability, ATPlite luminescence, 48 h; series mostly up to 57.5 µM
Method in brief: as §2

[9] = system: OV90; assay: as above; conditions: Gynecologic cancer cell panel viability, ATPlite luminescence, 48 h; series mostly up to 57.5 µM
Method in brief: as §2

[10] = system: PA-1; assay: as above; conditions: Gynecologic cancer cell panel viability, ATPlite luminescence, 48 h; series mostly up to 57.5 µM
Method in brief: as §2

[11] = system: SKOV3; assay: as above; conditions: Gynecologic cancer cell panel viability, ATPlite luminescence, 48 h; series mostly up to 57.5 µM
Method in brief: as §2

[12] = system: Tov-21-G; assay: as above; conditions: Gynecologic cancer cell panel viability, ATPlite luminescence, 48 h; series mostly up to 57.5 µM
Method in brief: as §2

[13] = system: Tov112D; assay: as above; conditions: Gynecologic cancer cell panel viability, ATPlite luminescence, 48 h; series mostly up to 57.5 µM
Method in brief: as §2

[14] = system: MKL-2; assay: qHTS assay to identify novel small-molecules to repurpose for Merkel cell carcinoma treatment (AID 1296009); conditions: MCC and control cell lines, CellTiter-Glo viability, 72 h; also: nearly all actives have a fitted effect of over 60% in size
Method in brief: as §1

[15] = Drug repurposing screens with cells derived from glioblastoma tumor samples (AID 1345199); conditions: GBM patient neurospheres viability, ATP luminescence, 48 h; also: nearly all actives have a fitted effect of over 40% in size
Method in brief: (§3)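 Four patient lines of CD133+ GBM neurospheres were screened at several concentrations; hits were retested in those lines plus three slower-growing GBM lines, using 48-hour treatment and ATP-based viability.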

[16] = system: astro; assay: as above; conditions: viability, ATP luminescence, 48 h; series mostly up to 45.9 µM
Method in brief: as §3
Potency is read from the fitted curve at half-maximal effect.

C=C1CCC2C(C)(C(=O)O)CCCC2(C)C1CCC1=CCOC1=O (stereo unspecified)
Potency [1]: inactive | Potency [2]: inactive | Potency [3]: inactive | Potency [4]: inactive | Potency [5]: inactive | Potency [6]: inactive | Potency [7]: inactive | Potency [8]: inactive | Potency [9]: inactive | Potency [10]: inactive | Potency [11]: inactive | Potency [12]: inactive | Potency [13]: inactive

CC(=O)OC1C(OC(=O)c2ccccc2)C2C(C)(C)CCC(OC(C)=O)C2(C)C23CCC(C)(C2)C(=O)CC13 (stereo unspecified)
Potency [1]: inactive | Potency [2]: inactive | Potency [3]: inactive | Potency [4]: inactive | Potency [5]: inactive | Potency [6]: inactive | Potency [7]: inactive | Potency [8]: inactive | Potency [9]: inactive | Potency [10]: inactive | Potency [11]: inactive | Potency [12]: inactive | Potency [13]: inactive

CC[N+]1(C/C2=C/CCCCCC2)CCC(NC(=O)C2c3cc(Cl)ccc3Oc3ccc(Cl)cc32)CC1 (stereo unspecified)
Potency [1]: inactive | Potency [2]: inactive | Potency [3]: inactive | Potency [4]: inactive | Potency [5]: inactive | Potency [6]: inactive | Potency [7]: inactive | Potency [8]: inactive | Potency [9]: inactive | Potency [10]: inactive | Potency [11]: inactive | Potency [12]: inactive | Potency [13]: inactive

CO[C@H]1O[C@@H]2O[C@@]3(C)CCC4[C@H](C)CCC([C@H]1C)[C@]42OO3 (stereo partly specified)
Potency [1]: inactive | Potency [2]: inactive | Potency [3]: inactive | Potency [4]: inactive | Potency [5]: inactive | Potency [6]: inactive | Potency [7]: inactive | Potency [8]: inactive | Potency [9]: inactive | Potency [10]: inactive | Potency [11]: inactive | Potency [12]: inactive | Potency [13]: inactive

CCCCOC(=O)NS(=O)(=O)c1sc(CC(C)C)cc1-c1ccc(Cn2ccnc2)cc1
Potency [1]: inactive | Potency [2]: inactive | Potency [3]: inactive | Potency [4]: inactive | Potency [5]: inactive | Potency [6]: inactive | Potency [7]: inactive | Potency [8]: inactive | Potency [9]: inactive | Potency [10]: inactive | Potency [11]: inactive | Potency [12]: inactive | Potency [13]: inactive

C=C1CCCC2(C)CCC(C(C)(C)OC3OC(C)C(O)C(O)C3OC(=O)/C(C)=C\C)CC12 (stereo unspecified)
Potency [1]: inactive | Potency [2]: inactive | Potency [3]: inactive | Potency [4]: inactive | Potency [5]: inactive | Potency [6]: inactive | Potency [7]: inactive | Potency [8]: inactive | Potency [9]: inactive | Potency [10]: inactive | Potency [11]: inactive | Potency [12]: inactive | Potency [13]: inactive

CCN1CCC[C@@H]1CNC(=O)c1ccc2c(c1)NC(=O)c1cccc(C)c1S2
Potency [1]: inactive | Potency [2]: inactive | Potency [3]: inactive | Potency [4]: inactive | Potency [5]: inactive | Potency [6]: inactive | Potency [7]: inactive | Potency [8]: inactive | Potency [9]: inactive | Potency [10]: inactive | Potency [11]: inactive | Potency [12]: inactive | Potency [13]: inactive

C=CCCN1CCC2(CC1)CN(C(=O)c1c(F)cccc1F)c1ccc(Cl)cc12
Potency [1]: inactive | Potency [2]: inactive | Potency [3]: inactive | Potency [4]: inactive | Potency [5]: inactive | Potency [6]: inactive | Potency [7]: inactive | Potency [8]: inactive | Potency [9]: inactive | Potency [10]: inactive | Potency [11]: inactive | Potency [12]: inactive | Potency [13]: inactive

CCN(CC)C(=O)C(c1ccccc1)N1CCN(c2ccc(NC(=O)c3ccccc3-c3cccnc3)cc2F)CC1 (stereo unspecified)
Potency [1]: inactive | Potency [2]: inactive | Potency [3]: inactive | Potency [4]: inactive | Potency [5]: inactive | Potency [6]: inactive | Potency [7]: inactive | Potency [8]: inactive | Potency [9]: inactive | Potency [10]: inactive | Potency [11]: inactive | Potency [12]: inactive | Potency [13]: inactive

Fc1ccc2c(CCNCc3cccc(OCC(F)(F)C(F)F)c3)c[nH]c2c1
Potency [1]: inactive | Potency [2]: inactive | Potency [3]: inactive | Potency [4]: inactive | Potency [5]: inactive | Potency [6]: inactive | Potency [7]: inactive | Potency [8]: inactive | Potency [9]: inactive | Potency [10]: inactive | Potency [11]: inactive | Potency [12]: inactive | Potency [13]: inactive

CN[C@H]1CC[C@@H](c2ccc(Cl)c(Cl)c2)c2ccccc21
Potency [14]: 8.41 µM (active) | Potency [4]: 28.2 µM (active) | Potency [11]: 28.2 µM (active) | activity, negative = cell killing ([15]; at 46.1 µM (top of the series), tumour line C): 17.5% | Potency ([15]; tumour line A): 2.24 µM (active) | Potency ([15]; tumour line B): 17.8 µM (active) | Potency ([15]; tumour line D): 6.31 µM (active) | Potency [16]: 20 µM (active)

CC(C)c1c(O)ccc2c1CC[C@H]1C(C)(C)CCC[C@]21C
Potency [1]: inactive | Potency [2]: inactive | Potency [3]: inactive | Potency [4]: inactive | Potency [5]: inactive | Potency [6]: inactive | Potency [7]: inactive | Potency [8]: inactive | Potency [9]: inactive | Potency [10]: inactive | Potency [11]: inactive | Potency [12]: inactive | Potency [13]: inactive

CCC(=O)N1CCOc2c(cc(-c3ccc(OC)c(OC)c3)cc2OC[C@H]2CCCN(C)C2)C1
Potency [1]: inactive | Potency [2]: inactive | Potency [3]: inactive | Potency [4]: inactive | Potency [5]: inactive | Potency [6]: inactive | Potency [7]: inactive | Potency [8]: inactive | Potency [9]: inactive | Potency [10]: inactive | Potency [11]: inactive | Potency [12]: inactive | Potency [13]: inactive

CC#CCn1c(N2CCCC(N)C2)nc2c1c(=O)n(Cc1nc(C)c3ccccc3n1)c(=O)n2C (stereo unspecified)
Potency [1]: inactive | Potency [2]: inactive | Potency [3]: inactive | Potency [4]: inactive | Potency [5]: inactive | Potency [6]: inactive | Potency [7]: inactive | Potency [8]: inactive | Potency [9]: inactive | Potency [10]: inactive | Potency [11]: inactive | Potency [12]: inactive | Potency [13]: inactive

COC(=O)N1CC2(CC2)C[C@H](C(=O)NO)[C@H]1C(=O)N1CCN(c2ccccc2)CC1
Potency [1]: inactive

CC1CCCC(O)CCC/C=C/c2cc(OS(=O)(=O)O)cc(O)c2C(=O)O1 (stereo unspecified)
Potency [1]: inactive | Potency [2]: inactive | Potency [3]: inactive | Potency [4]: inactive | Potency [5]: inactive | Potency [6]: inactive | Potency [7]: inactive | Potency [8]: inactive | Potency [9]: inactive | Potency [10]: inactive | Potency [11]: inactive | Potency [12]: inactive | Potency [13]: inactive
